HepG2 viability – kills HepG2 cells in TGF-b inhibitor counter-screen; actives 0.76% (n = 410,000); AID 588856; Potency, µM (doses to about 46.1 µM), inactives show top-dose activity change, negative = cytotoxicity, hits mostly cytotoxic; HepG2 CAGA-GFP viability, ATP luminescence, 18 h; note: potency is the fitted concentration of half-maximal effect
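CellTiter-Glo luminescence gave cytotoxicity after 18 hours at 37 degrees C. The cells were HepG2 CAGA-GFP in 1% FBS DMEM, stimulated with 500 pg/mL TGF-beta after compound addition. %Activity was normalised to no-cell wells (complete cell-killing) and DMSO (no toxicity), and curves were fitted and classified.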
DT40 TDP1 CPT – DT40-hTDP1 cell growth loss with CPT; actives 12% (n = 420,000); chicken DT40 Tdp1-/-;hTDP1 cells + 20 nM CPT, ATP luminescence, 48 h; Potency, µM (highest dose often 46.2 µM), without a hit: at the top dose activity change, negative = growth inhibition, actives largely listed as inhibitors; note: potency is the fitted concentration of half-maximal effect; % is set by controls: 0 for no effect and ±100 for the full control effect; nearly all actives have a fitted effect of over 55% in size
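Chicken DT40 Tdp1-/- cells complemented with human TDP1, 400 cells/well, exposed to compounds plus 20 nM camptothecin for at least 48 h at 37 C; viability read as ATP content by CellTiter-Glo luminescence.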
TDP1 cell noCPT – qHTS for Inhibitors of human tyrosyl-DNA phosphodiesterase 1 (TDP1): qHTS in cells in absence of CPT; actives 15% (n = 420,000); Potency, µM (highest dose often 46.2 µM), without a hit: top-dose activity change, negative = growth inhibition, usual class: inhibitors; DT40 Tdp1-/- hTDP1 cells, no CPT, ATP luminescence, 48 h; note: potency is the fitted concentration of half-maximal effect; % is set by controls: 0 for no effect and ±100 for the full control effect; nearly all actives have a fitted effect of over 55% in size
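Growth kinetics read by CellTiter-Glo luminescence after ≥48 hr at 37 °C. Cells: DT40 Tdp1-/- stably carrying human TDP1, 400 per well, compound exposure in the absence of CPT (DMSO vehicle).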
TGFb inhibitor – blocks TGF-b signaling. AID 588855. Potency, µM (titrated, usually from 46.1 µM), without a hit: at the top dose activity, negative = inhibition, hits mostly inhibitors. HepG2 CAGA-GFP TGF-b/SMAD3 reporter, GFP fluorescence, 18 h; TGF-beta stimulated, 500 pg/mL final. actives 1.2% (n = 410,000); note: potency is the fitted concentration of half-maximal effect; % is set by controls: 0 for no effect and ±100 for the full control effect; nearly all actives have a fitted effect of over 65% in size
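Inhibition of TGF-beta-driven CAGA-GFP reporter expression in HEPG2 cells is measured by cellular GFP fluorescence after 18 h stimulation with 500 pg/mL recombinant TGF-beta in 1% FBS medium at 37 degrees C.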
ASM inhibitor – human S-ASM enzyme inhibition; AID 504937; Potency, µM (titrated, usually from 57.5 µM), inactives show at the highest dose activity change, negative = inhibition, actives largely listed as inhibitors; placental ASM, HMU-PC fluorogenic substrate, 60 min; actives 0.006% (n = 340,000); P17405; note: potency is the fitted concentration of half-maximal effect
Target sequence (P17405 47-631 limits assumed): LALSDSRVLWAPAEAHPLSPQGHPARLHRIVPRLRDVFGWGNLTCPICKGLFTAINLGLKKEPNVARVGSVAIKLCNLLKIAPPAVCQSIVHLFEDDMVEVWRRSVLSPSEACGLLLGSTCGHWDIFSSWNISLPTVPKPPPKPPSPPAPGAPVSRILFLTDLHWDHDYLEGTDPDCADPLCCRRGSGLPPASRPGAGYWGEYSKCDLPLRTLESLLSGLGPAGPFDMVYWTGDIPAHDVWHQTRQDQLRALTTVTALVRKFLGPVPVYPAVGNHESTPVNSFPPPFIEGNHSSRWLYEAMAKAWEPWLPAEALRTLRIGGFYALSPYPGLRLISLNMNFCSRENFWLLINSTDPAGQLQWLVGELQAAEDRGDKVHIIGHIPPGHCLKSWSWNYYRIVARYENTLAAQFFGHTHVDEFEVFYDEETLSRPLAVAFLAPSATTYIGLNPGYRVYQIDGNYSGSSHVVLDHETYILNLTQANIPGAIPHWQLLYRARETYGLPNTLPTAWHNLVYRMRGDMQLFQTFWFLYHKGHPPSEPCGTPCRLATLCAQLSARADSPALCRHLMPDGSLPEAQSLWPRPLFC
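Fluorogenic HMU-PC substrate (9 uM final) is turned over by placental ASM in 60 min at 37 C after a 10 min compound preincubation. Reaction ended by alkaline stop (pH 10), with fluorescence read at 386/447 nm.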
IL1B secr inh – blocks inflammasome-driven IL-1 beta release. THP-1 LPS/ATP IL-1B secretion, AlphaLISA, 16 h; active compounds read low. activity change, % at 57.5 µM. actives 4.7% (n = 360,000). AID 743279; in the data active = activity change below about -50%; inconclusive = mostly about -30% to -49%; note: % is set by controls: 0 for no effect and ±100 for the full control effect
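THP-1 cells pretreated 1 hr with compounds (up to 57.5 uM final), then stimulated with LPS (250 ng/mL final) plus ATP (1.25 mM final); secreted IL-1B measured by AlphaLISA after 16 hr, decreased signal indicating inhibition.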
The depositor's hits bear a star; i = inactive; ? = inconclusive; . = no result shown; [ ] = dose if it differs, or a comment. In the library only some 19% were active in any assay of this set; here they are far more common. Unless noted, calls come from the whole dose curve; as a rule, active = well fitted curve in the direction sought with a large enough effect; inconclusive = small, poorly fitted or top-dose-only effect, or another doubt; inactive = no such curve, though single readings can be large; an effect the other way counts as inactive or inconclusive.

SMILES	HepG2 viability	DT40 TDP1 CPT	TDP1 cell noCPT	TGFb inhibitor	ASM inhibitor	IL1B secr inh
CN(C)c1ccc(C(CNS(=O)(=O)c2ccc(F)cc2F)N2CCOCC2)cc1 (stereo unspecified)	15%	-14%	-11%	35%	.	.
COc1ccc2cc(CN(CCc3ccccc3)Cc3nnnn3Cc3ccco3)c(=O)[nH]c2c1	-2%	?	16µM*	13%	5%	-25
COc1ccc(CCNC(=O)c2ccc(-n3c(C)cc4c3CCC(C)C4)cc2)cc1OC (stereo unspecified)	-13%	?	21µM*	-1%	.	.
S=C(NCc1ccc(Cl)cc1)Nc1ccccc1	-19%	?	21µM*	-8%	-3%	-23
CCS(=O)(=O)N1CCN(c2ccc(C(=O)NC3C4CC5CC(C4)CC3C5)cc2[N+](=O)[O-])CC1 (stereo unspecified)	8%	8.2µM*	8.2µM*	4%	-10%	4
COc1cccc(CN2CCC2(C)C(=O)NCCc2ccccn2)c1OC (stereo unspecified)	4%	7%	-8%	-3%	.	7
O=C(c1cc(-c2ccccc2Cl)nc2ccccc12)N1CCC1	-3%	-28%	?	0%	9%	18
CC(=O)c1ccc(F)c(-c2cc(C)cc3c2OC(CNC(=O)C2CCCCN2C)C3)c1 (stereo unspecified)	.	-6%[9.04 µM]	?	.	.	.
CC(=O)c1ccc(NC(=O)c2ccc3c(=O)n4c(nc3c2)CCCCC4)cc1	-18%	?	?	-16%	-5%	-13
C=CCNc1nc(-c2sc(NC(=O)C(C)(C)C)nc2C)c(-n2cc(-c3ccccc3)nn2)s1	.	21µM*	15µM*	.	.	-1
CCN(CC)c1ccc(S(=O)(=O)N2CCOCC2)cc1NC(=O)CN1C(=O)NC2(CCC(C)CC2)C1=O (stereo unspecified)	-3%	-23%	-17%	?	.	-6
O=C(c1coc(=O)c(Br)c1)N1CCCc2ccccc21	-21%	1.8µM*	2.6µM*	3%	i	22
Cc1ccc(CNC(=O)C2CCCN(c3ncnc4onc(-c5ccc(F)cc5)c34)C2)cc1 (stereo unspecified)	9%	?	18µM*	-1%	.	.
CCOc1cc(C)c(S(=O)(=O)NCCCn2ccnc2)cc1C	-29%	?	?	-26%	0%	7
CCc1ccc(CNC(=O)c2nn(-c3ccc(OC)c(Cl)c3)c(=O)c3c2c2ccccc2n3C)cc1	-20%	1%	-7%	-12%	.	.
COC(=O)c1cccc(-n2c(CCC(=O)O)ccc2-c2cccs2)c1	-11%	-17%	6%	5%	5%	14
CCCS/C(N)=N/N=C/c1ccccc1O	-22%	?	18µM*	-30%	23%	?
COc1cc(NC(=O)CCc2nc3cccnc3n2Cc2cccs2)cc(OC)c1OC	-16%	16µM*	16µM*	?	.	.
Cc1ccc(CNC(=O)Cn2c(=O)ccc3cc(S(=O)(=O)N4CCC(C)CC4)ccc32)cc1	-7%	?	?	-26%	.	.
CCOCC(=O)Nc1ccc(-c2cn3cccnc3n2)cc1	-8%	15µM*	-27%	1%	i	25
Cc1ccc(C(=O)C[n+]2cccc3cccc(O)c32)cc1	-11%	?	?	-6%	.	.
COc1ccccc1NC(=O)CSC1=Nc2ccccc2C2=NC(CCC(=O)NCc3cccs3)C(=O)N12 (stereo unspecified)	-28%	?	?	-22%	.	.
O=C(Cn1nnc(-c2ccccc2F)n1)N1CCCCC1	-7%	-10%	15%	-1%	0%	0
COC(=O)c1c(C)oc2ccc(N(C(=O)c3ccncc3)S(=O)(=O)c3ccc(C)cc3)cc12	-30%	3.7µM*	2.1µM*	?	-1%	-7
CCOC(=O)CC1(NC(=O)c2cc(COc3ccc(F)c(F)c3)on2)CCCCC1	-23%	23µM*	18µM*	?	0%	27
SMILES	HepG2 viability	DT40 TDP1 CPT	TDP1 cell noCPT	TGFb inhibitor	ASM inhibitor	IL1B secr inh
COc1ccc(OCc2nc(-c3ccc(OC)c(OC)c3)no2)cc1	-20%	16µM*	?	30%	.	.
O=C(O)CCCCC1SCC2NC(=O)NC21 (stereo unspecified)	-8%	5%	5%	-3%	5%	-56*
CCOC(=O)CSc1nc2sc(C)c(C)c2c(=O)n1C	2%	?	-24%	4%	-3%	13
Cc1ccccc1-c1noc(CSc2nnc(-c3ccncc3)n2-c2ccc(F)cc2)n1	-8%	?	15µM*	-25%	.	.
COc1ccccc1-n1cnnc1SCC(=O)Nc1cc(C(C)(C)C)nn1-c1ccccc1	-47%	10µM*	13µM*	-18%	2%	-3
S=c1nc(-c2ccccc2)oc2c1CCCC2	5%	?	26µM*	13%	-3%	14
O=c1c2c(nc3c(-c4ccc(Cl)cc4)c[nH]n13)CCC2	-25%	2.3µM*	4.6µM*	?	-3%	53
CCC(Sc1nnc(C)n2c1cc1occc12)C(=O)Nc1ccccc1OC (stereo unspecified)	7%	?	21µM*	0%	.	.
O=C(/C=C/c1ccc2c(c1)OCCO2)c1ccccc1	-69%	?	16µM*	?	34%	?
CC(C)c1csc(CN2CCC(CCC(=O)NCC3CCCO3)CC2)n1 (stereo unspecified)	-17%	-1%	5%	-4%	3%	6
CC(C)C1OC(CCc2ccccc2)Cc2[nH][nH]c(=O)c21 (stereo unspecified)	.	-23%	23µM*	.	.	-7
CS(=O)(=O)c1ccccc1C(=O)N(CCC1=CCCCC1)c1c(N)n(Cc2ccccc2)c(=O)[nH]c1=O	-41%	29µM*	?	3%	1%	-5
O=C(Nc1ccccc1C(F)(F)F)C1CCN(S(=O)(=O)Cc2ccccc2)CC1	-4%	-15%	-5%	-1%	.	.
Cc1ccc(S(=O)(=O)C2(C(=O)N3CCN(c4ccccc4F)CC3)CC2)cc1	-4%	-24%	-17%	1%	-4%	0
CC1=C(C(=O)OC2CCCCCC2)C(c2ccc(Cl)cc2Cl)CC(=O)N1 (stereo unspecified)	-9%	15µM*	16µM*	-16%	.	.
Cc1ccc(-n2c(=O)c3ccc(C(=O)NCc4ccco4)cc3n(Cc3ccccc3C#N)c2=O)cc1	-2%	?	?	5%	3%	14
Cc1sc2nc(CSCC(=O)N(C)c3ccccc3)[nH]c(=O)c2c1C	-1%	23µM*	16µM*	19%	9%	-10

Assay outcomes as filed in PubChem BioAssay.
